Screening data from PubChem BioAssay.
HCV inh: blocks hepatitis C virus | Huh7.5.1 HCVcc-Cre infection, luciferase reporter, 44 h | Potency, µM (doses to about 41.8 µM), hits mostly inhibitors | actives 3.4% (n = 340,000)
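1,000 cells/well; 4 h culture; + compound; + HCVcc-Cre (~0.5 moi); 44 h; luciferase substrate, RT 15 min; read 15 sec.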
Pf growth 48h: P. falciparum growth inhibition at 48 hours (one generation); P. falciparum luciferase growth in erythrocytes, 48 h; Potency, µM (titrated, usually from 28.7 µM), hits mostly inhibitors; actives 5.9% (n = 310,000); AID 504832
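First compound was added to culture medium, then infected red cells at 0.1% parasitemia and 2% hematocrit (final). After incubation at 37 C under 5% CO2, luciferase detection reagent was dispensed and light output recorded.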
AMA1-RON2 inh: AMA1-RON2 (P. falciparum) interaction inhibition; AlphaScreen AMA1-biotinylated RON2 peptide binding; Potency, µM (series often up to 58.2 µM), usual class: inhibitors; actives 0.2% (n = 360,000); AID 720542; also: nearly all actives have a fitted effect of over 45% in size
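AMA1 (3D7) with his tag at 25 nM final met compounds first, then biotinylated RON2 peptide at 25 nM; detection used donor plus acceptor beads, 10 µg/mL apiece, read by AlphaScreen after 30 min at room temperature.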
Pf growth 96h: P. falciparum growth inhibition at 96 hour, primary screen for plastid delayed-death inhibitors | P. falciparum luciferase reporter growth, 96 h | Potency, µM (highest dose often 28.7 µM), usual class: inhibitors | actives 6.9% (n = 320,000) | AID 504834
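P. falciparum expressing integrated firefly luciferase grown in erythrocytes (2% hematocrit, 0.05% parasitemia final) with compounds for 96 hours at 37 C, 5% CO2. Growth inhibition read as loss of luminescence after adding luciferase detection reagent.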
SARS PLP yeast: blocks SARS-CoV papain-like protease in a yeast assay; actives 0.19% (n = 330,000); S. cerevisiae expressing SARS-CoV PLpro, growth rescue; AID 485353; Potency, µM (series often up to 32.9 µM), actives largely listed as activators; calls by dose curve; also: nearly all actives have a fitted effect of over 55% in size
NS1 inh: inhibitors of influenza NS1 protein function; Potency, µM (series often up to 46.1 µM); AID 2326; actives 0.4% (n = 270,000); calls by dose curve; also: actives are rising curves; nearly all actives have a fitted effect of over 50% in size
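OD600 was taken as the measure of yeast growth restored by compound in an NS1-expressing S. cerevisiae strain. Cells had been washed out of glucose medium and diluted 1:100 into galactose -URA medium, pH 6.0.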
Each line names hits and unclear results; the compound was inactive in the other large screens. Only some compounds are listed: those with a hit (about 12% of all), similar ones and a draw of the others. Unless noted, calls follow the shape of the dose curve; as a rule, active = well fitted curve in the direction sought with a large enough effect; inconclusive = small, poorly fitted or top-dose-only effect, or another doubt; inactive = no such curve, though single readings can be large; an effect the other way counts as inactive or inconclusive.

COC(=O)[C@]1(Cc2ccccc2)N[C@H](c2ccc(-c3ccc(Cl)c(Cl)c3)cc2)[C@@H]2C(=O)N(C)C(=O)[C@@H]21	HCV inh inconclusive, Pf growth 48h 5.9µM, Pf growth 96h 9.3µM (no result: NS1 inh)
COc1ccc(/C=N/NC(=O)c2ccc(NC(=O)c3cccc([N+](=O)[O-])c3)cc2)c(OC)c1	HCV inh inconclusive, Pf growth 48h inconclusive (no result: NS1 inh)
CC(C)CN(C(=O)C1=NN(c2ccccc2)C(=O)CC1)c1c(N)n(Cc2ccccc2)c(=O)[nH]c1=O	none (no result: NS1 inh)
CC1CCCCC1NC(=O)CN1C(=O)NC(Cc2ccccc2)(Cc2ccccc2)C1=O (configuration not stated)	none (no result: Pf growth 96h)
COC(=O)C1CCN(C(=O)COC(=O)c2cc(-c3cccs3)nn2-c2ccccc2)CC1	HCV inh inconclusive, Pf growth 48h inconclusive (no result: NS1 inh)
CC(=O)c1cccc(NC(=O)N2C3CCCC2CC(NC(=O)C2CC2)C3)c1 (configuration not stated)	none
COc1ccc2c(c1)c1nnc(SCC(=O)NC3CC3)nc1n2C	none
COc1cc(NC(=O)c2ccco2)c(OC)cc1NC(=O)c1cc(OC)c(OC)c(OC)c1	HCV inh inconclusive, Pf growth 48h inconclusive, Pf growth 96h 2.9µM
O=C(c1ccc(-c2nnc(Nc3cccc(Cl)c3)c3ccccc23)cc1)N1C[C@H]2C[C@H](C1)c1cccc(=O)n1C2	Pf growth 48h 13.1µM, Pf growth 96h 6.57µM
COc1ccccc1NC(=O)CSc1ncn[nH]1	none
Cc1cccnc1NC(=O)c1nn(C)c2c1CS(=O)(=O)c1ccccc1-2	none
CCCCn1c(-c2csc3c2CCC(C)C3)n[nH]c1=S (configuration not stated)	HCV inh inconclusive, Pf growth 48h 0.928µM
Cn1c(C(=O)NCCc2c[nH]c3ccccc23)cc2sccc21	HCV inh inconclusive (no result: Pf growth 48h)
CSc1n[nH]c(NC(C)=O)n1	Pf growth 48h 1.17µM
O=[N+]([O-])c1ccc(N2CCN(Cc3ccc(Br)o3)CC2)cc1	AMA1-RON2 inh inconclusive
Cn1c(NN)nc2c1c(=O)n(Cc1ccccc1)c(=O)n2C	Pf growth 48h 11.7µM
CC(=O)OC1(C(C)=O)CCC2C3CC(Cl)C4=CC(=O)CCC4(C)C3CCC21C (configuration not stated)	none (no result: Pf growth 48h, Pf growth 96h, SARS PLP yeast, NS1 inh)
O=[N+]([O-])c1ccc2c(N=Nc3ccc4ccccc4c3O)c(O)cc(S(=O)(=O)O)c2c1	none (no result: HCV inh, Pf growth 48h, AMA1-RON2 inh, Pf growth 96h, SARS PLP yeast)
Cc1ccc(S(=O)(=O)N2CCOCC2)cc1C(=O)OCC(=O)N1CCCCC1	none (no result: Pf growth 48h, Pf growth 96h, NS1 inh)
CCCCC(NC(=O)Cc1c(C)c2cc3c(-c4ccccc4)coc3c(C)c2oc1=O)C(=O)O (configuration not stated)	NS1 inh inconclusive
COC(=O)c1ccc(COc2ccccc2/C=C(\C#N)C(=O)Nc2c(C)cccc2C)cc1	HCV inh inconclusive, Pf growth 48h inconclusive, Pf growth 96h 13µM
COc1ccc(C2C(C(=O)c3sc(C)nc3C)=C(O)C(=O)N2CCN(C)C)cc1OC (configuration not stated)	HCV inh inconclusive (no result: Pf growth 96h)
COc1ccc([N+](=O)[O-])cc1NC(=O)Cc1ccc(C)cc1	Pf growth 96h inconclusive
CCCCOC(=O)Cn1c(=O)c2c(nc3n2CCCCN3c2ccc(C)cc2)n(C)c1=O	HCV inh inconclusive, Pf growth 48h 7.38µM
Cc1ccccc1C(=O)Nc1cccc(NC(=O)c2ccc(F)cc2)c1	HCV inh inconclusive, Pf growth 96h 10µM
Nc1nc(-c2ccc(Oc3ccccc3)cc2)c(CC(=O)O)s1	none
CC(=O)N1CCN(S(=O)(=O)c2cccc(C(=O)NCCC3=CCCCC3)c2)CC1	Pf growth 96h 8.3µM (no result: NS1 inh)
CCOc1ccc2oc(C(=O)N(Cc3nnc(-c4ccccc4Cl)o3)C3CC3)c(C)c2c1	HCV inh inconclusive, Pf growth 48h 11.7µM, Pf growth 96h 8.28µM (no result: NS1 inh)
O=C(Nc1ncccc1O)c1ccc(S(=O)(=O)Nc2ccccc2)cc1	Pf growth 48h 0.83µM, Pf growth 96h inconclusive (no result: NS1 inh)
CC(C)(C)c1ccc2c(c1)OC(C(=O)N/N=C\c1ccc[nH]1)CO2 (configuration not stated)	HCV inh 1µM, Pf growth 48h inconclusive
COc1ccccc1C1CC(c2ccccc2)=NN1C(=O)c1ccccc1 (configuration not stated)	Pf growth 48h 0.37µM
Cc1ccc(CNC(=O)COc2ccc(C(=O)c3ccc(F)cc3)cc2)cc1	Pf growth 96h inconclusive
CN(C)c1nc(-c2ccccc2)nc(-c2ccc(Cl)cc2)c1C#N	none (no result: Pf growth 96h)
COCCN(C(=O)CSc1nc2ccccc2c(=O)n1CC(C)C)c1c(N)n(Cc2ccccc2)c(=O)[nH]c1=O	Pf growth 48h 10µM (no result: NS1 inh)
COCCc1ccc(OC[C@H](O)CNC(C)C)cc1	none (no result: HCV inh, AMA1-RON2 inh, SARS PLP yeast, NS1 inh)
O=C(C(Cc1ccccc1)N1C(=O)c2ccccc2C1=O)N1CCc2ccccc21 (configuration not stated)	Pf growth 48h 15µM, Pf growth 96h inconclusive
COC(=O)c1cc2sc(Cl)cc2n1CC(=O)Nc1cccc(SC)c1	HCV inh inconclusive
CC(C(=O)Nc1ccccc1)N(C)CCOc1ccc(Br)cc1 (configuration not stated)	Pf growth 48h inconclusive (no result: NS1 inh)
CC(=O)c1cccc(NC(=O)C(C)OC(=O)Cc2c[nH]c3ccccc23)c1 (configuration not stated)	none (no result: NS1 inh)
COC(=O)c1c(-c2ccc(C)cc2)csc1NC(=S)NC(=O)c1cc(OC)cc(OC)c1	Pf growth 48h inconclusive, Pf growth 96h 8.3µM
CC1Cc2ccccc2N1Cc1cc(=O)c(OCC(=O)Nc2ccccc2)co1 (configuration not stated)	HCV inh inconclusive, Pf growth 48h 9.3µM, Pf growth 96h 10µM (no result: NS1 inh)
COc1ccc(N2C=C3C(=O)C(C)(OC(=O)CCc4ccccc4)C(=O)C=C3C=C2c2ccc(C#N)cc2)cc1 (configuration not stated)	Pf growth 48h inconclusive, Pf growth 96h inconclusive
COc1ccc(CNC(=O)C[C@H]2C[C@H](C(=O)N(C(C)C)C(C)C)[C@@]3(C)c4[nH]c5ccc(Cl)cc5c4CCN3C2=O)cc1OC	HCV inh 13µM (no result: Pf growth 48h, Pf growth 96h, NS1 inh)
CCCC(=O)NC(c1ccccc1OC)c1ccc2cccnc2c1O (configuration not stated)	HCV inh 3.5µM, Pf growth 48h 1.7µM, Pf growth 96h inconclusive
CCOC(=O)c1c(C)nc2sc3c(=O)n(-c4ccc(OC)cc4)cnc3c2c1-c1ccc(OC)cc1	Pf growth 48h inconclusive, Pf growth 96h 12µM
COC(=O)[C@@H](c1ccccc1)N(C)S(=O)(=O)c1cccc(S(=O)(=O)N(C)[C@@H](C(=O)OC)c2ccccc2)c1	HCV inh inconclusive, Pf growth 48h 13µM, Pf growth 96h inconclusive
CC(C)C(=O)N1CCN(c2ccc(NC(=O)c3ccc4c(c3)OCCO4)cc2Cl)CC1	HCV inh 13µM, Pf growth 96h 4.7µM (no result: Pf growth 48h)
O=C(Nc1ccc2c(c1)OCO2)C1CC(=O)N(c2ccc(F)cc2)C1 (configuration not stated)	Pf growth 96h inconclusive
C/C(=N/NC(=O)c1cc(C)[nH]n1)c1ccco1	none
Cc1cc(=O)n2ccsc2n1	Pf growth 96h 13.1µM
CCN(CC)CCCN1C=C2C(=O)C(C)(OC(=O)CCc3ccccc3)C(=O)C=C2C=C1c1ccc(C#N)cc1 (configuration not stated)	Pf growth 48h inconclusive, Pf growth 96h inconclusive
